Beta cell apopt: blocks beta cell apoptosis | INS-1E cytokine-induced death, ATP luminescence, 48 h; percent of positive-control rescue, neutral wells zero | protection from apoptosis, % (concentration not given with the values) | hit rate 0.8% among 300,000 | AID 435005;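 active = Every replicate reaches about 75%, or at least half do and their mean reaches it too, limit read from the data; inconclusive = At least half of replicates reach the limit but their mean does not; inactive = Under half of replicates reach the limit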;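 also: 0% = cytokine-treated negative control wells and 100% = positive control rescue; higher means more ATP so stronger rescue from cytokine killing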
CSC inhib: cancer stem cell inhibition. AID 2717. inhibition, % at 7.5 µM. cancer stem cell-like cells viability, luminescence. hit rate 1.1% among 300,000; in the data active = inhibition above about 75%; inconclusive = no clear call, values can overlap the other calls; tested in HMLE shEcad cells
Mdm2 MdmX PPI: inhibitors of human Mdm2/MdmX interaction; AID 485346; inhibition, % at 8 µM; SaOS-2 split-luciferase Mdm2/MdmX complementation, luminescence; O15151+Q00987; hit rate 3% among 330,000;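 active = inhibition of at least 50% at 8 µM in the primary screen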
PP5 inh: PP5 (human) phosphatase inhibition | P53041 | purified PP5c, OMFP substrate fluorescence | inhibition, % at 6.7 µM | hit rate 0.18% among 320,000;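 active = inhibition above the campaign's mean inhibition across all tested compounds plus 3 SD, cut at about 9.5% in these data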;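 also: 0% = DMSO only and 100% = 100 µM cantharidin control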
Calb FLC: affects C. albicans growth with fluconazole. C. albicans CaCi-2 (fluconazole-resistant clinical isolate) + fluconazole, Alamar Blue growth, 48 h. growth inhibition, % (no concentration beside the values). hit rate 0.57% among 300,000;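 active = growth inhibition above about 58% in most replicates, limit read from the data, passing the limit was not always enough; inconclusive = exactly half the replicates above a set limit; inactive = most replicates below a set limit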;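 also: all wells also contain fluconazole at 8 µg/ml as a sub-toxic cotreatment; 0% = median of DMSO wells and 100% = median of geldanamycin control wells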
PP1 counter: counter-screen for PP5 inhibitors: inhibitors of human PP1-alpha; P62136; purified PP1alpha, OMFP fluorescence; inhibition, % at 6.7 µM; hit rate 0.9% among 320,000; AID 2235;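 active = inhibition above the mean inhibition of all tested compounds plus 3 SD, computed separately for each screening campaign, cut at about 15% in these data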
Target sequence (P62136 whole entry, looked up): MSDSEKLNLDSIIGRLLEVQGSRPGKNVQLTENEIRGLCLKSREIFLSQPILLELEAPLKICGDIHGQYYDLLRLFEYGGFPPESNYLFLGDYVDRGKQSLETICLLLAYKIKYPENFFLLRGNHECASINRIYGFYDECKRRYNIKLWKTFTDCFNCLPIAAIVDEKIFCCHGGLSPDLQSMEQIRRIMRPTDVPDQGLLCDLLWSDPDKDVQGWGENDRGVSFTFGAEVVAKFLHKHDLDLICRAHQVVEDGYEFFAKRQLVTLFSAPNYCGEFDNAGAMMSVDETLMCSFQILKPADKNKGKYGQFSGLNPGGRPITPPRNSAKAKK
PP1 inh confirm: confirmation of human PP1 phosphatase inhibitors; purified PP1alpha, OMFP substrate fluorescence; shares compounds with PP1 counter; hit rate 52% among 1,900; inhibition, % at 6.7 µM;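 active = mean PP1 inhibition above a set limit taken from the earlier primary screen, cut at about 15% in these data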
PP5 counter: inhibits human PP5 phosphatase in PP1 counter-screen. shares compounds with PP1 counter. purified PP5c, OMFP fluorescence. inhibition, % at 6.7 µM. hit rate 4% among 1,900. AID 2360;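 active = mean PP5 inhibition over triplicate wells above about 9.5% taken from the earlier PP1 screen, limit read from the data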
Mdm2-MdmX conf: confirmation of human Mdm2/MdmX interaction inhibitors | shares compounds with Mdm2 MdmX PPI | Mdm2-MdmX binding, luminescent assay | inhibition, % at 8 µM | hit rate 55% among 10,000; in the data active = inhibition above about 40%
FLuc counter: inhibits full-length luciferase, flagging false Mdm2/MdmX hits; inhibition, % at 8 µM; shares compounds with Mdm2 MdmX PPI; hit rate 77% among 6,200; SaOS-2 full-length luciferase counterscreen, luminescence;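 active = mean inhibition at 8 µM reaching about 37%, which flags the compound as non-specific, limit read from the data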;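 also: p53-null SaOS-2 cells with luciferase driven by a doxycycline-inducible promoter; compound on cells about two nights before reading with doxycycline added after day one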
Numbers without * were called inactive; ! = not confirmed by another sample. This is a sample that favours compounds with a hit; in the whole collection about 4.9% have one here.

`Nc1ncnc2oc(-c3ccco3)c(-c3ccco3)c12` gave Mdm2 MdmX PPI 52.4*, PP5 inh 1.5, Calb FLC 15.6, PP1 counter 25.2*, PP1 inh confirm 16.1*, PP5 counter -2.3 and Mdm2-MdmX conf 22.6.
CCCCCCCCCCOC(=O)Cn1c(COc2ccccc2)[n+](C)c2ccccc21 was read as Beta cell apopt 128.7*, CSC inhib 103.5*, Mdm2 MdmX PPI 69.0*, PP5 inh 5.3, Calb FLC 41.0, PP1 counter 35.8*, PP1 inh confirm 9.3, PP5 counter 3.5, Mdm2-MdmX conf 71.7* and FLuc counter 20.0.
`CCCCn1c(NC(=O)CC)c(C#N)c2nc3ccccc3nc21` gave Beta cell apopt -4.8, CSC inhib -6.7, Mdm2 MdmX PPI -8.7, PP5 inh 1.5, Calb FLC 5.7 and PP1 counter -1.9.
C#CCOCCOCCOCCNc1nc(N2CCN(C(=O)[C@H](CCCCN)n3cc([C@@H](N)C(C)CC)nn3)CC2)nc(N2CCN(C(=O)[C@H](Cc3cc4ccccc4[nH]3)n3cc([C@@H](N)CC(C)C)nn3)CC2)n1 (stereo partly drawn) was read as Beta cell apopt -24.5, CSC inhib -2.7, Mdm2 MdmX PPI -2.4, PP5 inh 1.1, Calb FLC 12.8 and PP1 counter 13.4.
`NS(=O)(=O)c1ccc(Sc2ccccn2)c([N+](=O)[O-])c1` gave Beta cell apopt -5.8, CSC inhib 20.0, Mdm2 MdmX PPI 5.5, PP5 inh -0.1, Calb FLC 1.9 and PP1 counter -5.7.
`CCNS(=O)(=O)c1ccc(NC(=O)c2ccc(Cn3cc(Br)cn3)o2)cc1` gave Beta cell apopt -3.3, CSC inhib -8.1, Mdm2 MdmX PPI -9.8, PP5 inh 4.1, Calb FLC -29.1 and PP1 counter -2.2.
NNc1nc2sc3c(c2c(=O)n1Cc1ccccc1)CCC3 was read as Beta cell apopt -4.0, CSC inhib 16.9, Mdm2 MdmX PPI -6.0, PP5 inh 3.1, Calb FLC 23.0 and PP1 counter 2.6.
`CCN1CCN(Cc2ccc(NC(=O)c3cc(NC(=O)c4cncc(-c5cccs5)c4)cc(OC)c3)cc2C(F)(F)F)CC1` gave Beta cell apopt 6.7, CSC inhib 123.8*, Mdm2 MdmX PPI 97.3*, PP5 inh 3.7, Calb FLC 15.5, PP1 counter 19.5*, PP1 inh confirm -23.2, PP5 counter 0.5, Mdm2-MdmX conf 27.8 and FLuc counter 58.5*.
CCCn1c(=O)c(C(=O)OCC)c(O)c2cc(Br)ccc21 was read as Beta cell apopt -1.5, CSC inhib -0.9, Mdm2 MdmX PPI 24.4, PP5 inh 3.7, Calb FLC -0.3 and PP1 counter 3.6.
`CCCCCCCCCCOC(=O)Cn1c(COc2ccc(Cl)cc2)[n+](C)c2ccccc21` gave Beta cell apopt 122.2*, CSC inhib 108.6*, Mdm2 MdmX PPI 78.0*, PP5 inh 6.4, Calb FLC inconclusive, PP1 counter 47.5*, PP1 inh confirm 21.5*, PP5 counter 2.4, Mdm2-MdmX conf 74.0* and FLuc counter 59.4*.
CCN(CC)CCN(C(=O)c1ccc2c(c1)CCCC2)c1nc2cc(OC)c(OC)cc2s1 was read as Beta cell apopt 1.2, CSC inhib -3.1, Mdm2 MdmX PPI 52.6*, PP5 inh 16.6*, Calb FLC 3.9, PP1 counter 24.4*, PP1 inh confirm -3.1, PP5 counter 1.6, Mdm2-MdmX conf 46.4* and FLuc counter 36.8*.
O=C1CN(C(=O)COC(=O)c2ccc(Cl)c(S(=O)(=O)N3CCCCC3)c2)c2ccccc2N1 was read as Beta cell apopt 2.6, CSC inhib -1.0 and Mdm2 MdmX PPI 10.9.
`CCc1cc(=O)n2[nH]c(-c3ccccc3)c(-c3ccccc3)c2n1` gave Beta cell apopt 6.1, CSC inhib 60.9, Mdm2 MdmX PPI 57.9*, PP5 inh 1.8, Calb FLC -11.0, PP1 counter 21.7*, PP1 inh confirm 21.2*, PP5 counter -1.0, Mdm2-MdmX conf 45.3* and FLuc counter 51.6*.
`C=CCNC(=O)c1ccc(Cn2c(=S)[nH]c3cc4c(cc3c2=O)OCO4)cc1` gave Beta cell apopt 5.0, CSC inhib 2.0, Mdm2 MdmX PPI 60.0*, PP5 inh 5.2, Calb FLC 21.0, PP1 counter 25.1*, PP1 inh confirm -0.7, PP5 counter -0.4 and Mdm2-MdmX conf 10.8.
`CCCCCCCCCCOC(=O)Cn1c(COc2cccc(C)c2)[n+](C)c2ccccc21` gave Beta cell apopt 99.4*, CSC inhib 169.1*, Mdm2 MdmX PPI 85.8*, PP5 inh 5.0, Calb FLC 49.1, PP1 counter 41.8*, PP1 inh confirm 16.1*, PP5 counter 3.9, Mdm2-MdmX conf 70.6* and FLuc counter 24.9.
CC(C)(C)OC(=O)CC[C@@H](C(=O)N1CCN(C(=O)OC(C)(C)C)CC1)n1cc(C(CO)NC(=O)OC(C)(C)C)nn1 (stereo partly drawn) was read as Beta cell apopt 4.2, CSC inhib -22.2, Mdm2 MdmX PPI -5.4, PP5 inh 1.9, Calb FLC 2.1 and PP1 counter -4.5.
Screening COc1ccc(-c2[nH]ncc2CN2CCC(N3CCSCC3)CC2)cc1F returned Beta cell apopt 0.0, CSC inhib -1.5, Mdm2 MdmX PPI 7.6, PP5 inh 1.8, Calb FLC -2.8 and PP1 counter -3.5.
Screening CCCCCCCCCCOC(=O)Cn1c(COc2ccc(OC)cc2)[n+](C)c2ccccc21 returned Beta cell apopt 113.8*, CSC inhib 102.9*!, Mdm2 MdmX PPI 85.1*, PP5 inh 3.9, Calb FLC -11.1, PP1 counter 34.7*, PP1 inh confirm 1.9, PP5 counter -1.0, Mdm2-MdmX conf 75.9* and FLuc counter 20.6.
For CCCCCCCCCCOC(=O)Cn1c(COc2ccccc2C)[n+](C)c2ccccc21 the results were Beta cell apopt 109.6*, CSC inhib 106.3*, Mdm2 MdmX PPI 88.5*, PP5 inh 5.5, Calb FLC inconclusive, PP1 counter 44.5*, PP1 inh confirm 15.9*, PP5 counter 3.6, Mdm2-MdmX conf 69.2* and FLuc counter 16.9.
NC(N)=N/N=C/c1ccc(OCc2ccccc2)c(OCc2ccccc2)c1 was read as Beta cell apopt 9.2, CSC inhib 1.5, Mdm2 MdmX PPI 96.3*, PP5 inh 6.1, Calb FLC 28.0, PP1 counter 35.4*, PP1 inh confirm 35.2*, PP5 counter 3.1, Mdm2-MdmX conf 67.2* and FLuc counter 65.4*.
`CCN1C(=O)[C@H]2[C@@H](c3ccc(-c4ccccc4)c(OC)c3)N[C@@](CC(C)C)(C(=O)OC)[C@H]2C1=O` gave Beta cell apopt 1.5 and Mdm2 MdmX PPI 22.1.

Compound activity deposited in PubChem by several laboratories.
